Compound activity deposited in PubChem BioAssay by several laboratories.
An excerpt weighted towards active compounds, which were near 3.6% of everything screened.
CendR NRP1 mod = modulators of CendR peptide binding to NRP-1, primary screen, biochemical, fluorescence polarization, uHTS | Neuropilin-1 (Homo sapiens), O14786 | FAM-RPARPAR peptide binding to NRP-1 | inhibition, % at 25 µM | 0.85% of 360,000 active;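 active means inhibition or corrected inhibition above about 18%, plus a signal ratio from 0.5 to 1.5, limit read from the data, passing the limit was not always enough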
Target sequence (O14786 whole entry, looked up): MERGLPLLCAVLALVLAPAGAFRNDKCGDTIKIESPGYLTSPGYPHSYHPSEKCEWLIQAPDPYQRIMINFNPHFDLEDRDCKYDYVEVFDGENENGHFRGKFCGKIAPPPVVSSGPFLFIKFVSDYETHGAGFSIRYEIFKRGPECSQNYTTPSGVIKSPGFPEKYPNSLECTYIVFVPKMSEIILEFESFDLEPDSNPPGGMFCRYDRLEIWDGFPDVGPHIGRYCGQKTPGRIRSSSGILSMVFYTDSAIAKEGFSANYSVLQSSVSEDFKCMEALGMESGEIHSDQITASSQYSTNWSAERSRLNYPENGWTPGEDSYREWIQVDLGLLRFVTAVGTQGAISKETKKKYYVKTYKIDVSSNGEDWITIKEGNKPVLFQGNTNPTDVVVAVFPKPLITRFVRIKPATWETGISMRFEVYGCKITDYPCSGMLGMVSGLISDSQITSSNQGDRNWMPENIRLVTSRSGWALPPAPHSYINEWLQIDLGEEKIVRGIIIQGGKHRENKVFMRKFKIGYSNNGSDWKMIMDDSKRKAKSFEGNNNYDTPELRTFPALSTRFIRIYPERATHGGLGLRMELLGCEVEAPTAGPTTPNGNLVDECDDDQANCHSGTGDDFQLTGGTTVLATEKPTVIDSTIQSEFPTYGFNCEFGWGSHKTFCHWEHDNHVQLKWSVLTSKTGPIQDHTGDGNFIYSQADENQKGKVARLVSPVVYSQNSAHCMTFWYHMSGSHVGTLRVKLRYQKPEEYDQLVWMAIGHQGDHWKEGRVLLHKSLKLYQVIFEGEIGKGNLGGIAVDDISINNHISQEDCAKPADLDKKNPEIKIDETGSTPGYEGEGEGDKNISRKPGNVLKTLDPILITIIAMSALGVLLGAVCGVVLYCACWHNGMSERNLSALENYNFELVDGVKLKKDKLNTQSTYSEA
CRFR2-BP antag = antagonists of CRF-BP/CRF-R2 complex, primary screen, cell-based, HEK293, calcium dye fluorescence, uHTS. inhibition, % at 11.8 µM. CRF-induced calcium fluorescence. 0.59% of 350,000 active;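 active means inhibition of the ligand-induced calcium signal above about 50% at the single tested concentration, limit read from the data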
NadD inh = inhibitors of S. aureus NadD, primary screen, biochemical, colorimetric, uHTS; Nicotinate-nucleotide adenylyltransferase NadD (Staphylococcus aureus N315); purified NadD enzyme, colorimetric absorbance read-out; inhibition, % at 20 µM; 0.78% of 360,000 active; AID 602399, 2012; in the data active means inhibition above about 26%
FAS TE block = FAS thioesterase domain inhibitors, primary screen, biochemical, fluorescence intensity, uHTS | Fatty acid synthase (Homo sapiens), P49327 | recombinant FAS-TE, OMFH fluorogenic substrate, fluorescence endpoint | inhibition, % at 15 µM | 0.67% of 360,000 active | AID 602261, 2012;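 active means compounds whose normalised, plate-corrected inhibition of enzyme fluorescence in the single-dose primary screen is 50% or more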;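 further: 0% = DMSO with enzyme and 100% = substrate without enzyme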
Myeloid diff 2 = induction of myeloid progenitor differentiation, primary screen, cell-based, flow cytometry, MLPCN library | calls only at 10 µM | ER-HoxA9 myeloid progenitors, lysozyme-GFP differentiation | 1% of 360,000 active | AID 624256, 2012;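 active means normalized GFP-positive differentiation at or above the plate's own cutoff, the solvent-only control mean plus 3 SD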;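 further: cells exposed to compound for four days before flow analysis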
Myeloid diff CP1 = inducers of myeloid progenitor differentiation, confirmation, cell-based, GFP/Mac1 flow cytometry, cherry pick 01; 2% of 2,300 active; shares compounds with Myeloid diff 2; calls only; AID 651706, 2012; ER-HoxA9 myeloid progenitors, GFP/Mac1 double-positive flow;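 active means share of green or green-and-red cells above 9 and 9% in run 1 or 4 and 3% in run 2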
GFP autofluor = flagged as fluorescent in myeloid differentiation counter-screen; fluorescence response, % (no concentration beside the values); 7.4% of 2,300 active; AID 651707; shares compounds with Myeloid diff 2; ER-HoxA9 myeloid progenitors, no estrogen, GFP autofluorescence flow cytometry; vehicle wells 0%, positive control 100%;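 active means over 5% cells positive for green fluorescent reporter, or over 2% positive for both it and APC stain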;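 further: range taken on the double positive population between DMSO and positive control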
Numbers without * were called inactive.

Screening CCCCC(O)(CCCC)C(=O)N/N=C(\C)c1ccc(Cl)cc1 returned CendR NRP1 mod 7, CRFR2-BP antag 4, NadD inh 7, FAS TE block 8, Myeloid diff 2 inactive, Myeloid diff CP1 inactive and GFP autofluor 0.
`Cc1nc(C)c(/C(O)=C/c2nc3ccccc3oc2=O)s1` gave CendR NRP1 mod -11, CRFR2-BP antag -16, NadD inh 5, FAS TE block -8, Myeloid diff 2 active, Myeloid diff CP1 inactive and GFP autofluor 0.
Screening Cc1cc(=O)c2c([nH]1)c(C)cc1[nH]c(C)c(C)c12 returned CendR NRP1 mod 96, CRFR2-BP antag -6, NadD inh 3, FAS TE block -37, Myeloid diff 2 inactive, Myeloid diff CP1 inactive and GFP autofluor 0.
`O=C(COC(=O)c1ccc(NS(=O)(=O)c2cccs2)cc1O)NCc1ccccc1` gave CendR NRP1 mod -12, CRFR2-BP antag -6, NadD inh 0, FAS TE block 0, Myeloid diff 2 inactive, Myeloid diff CP1 inactive and GFP autofluor 0.
Screening C=CCOC(=O)C1=C(C)NC(=O)NC1c1cc(Cl)cc(Cl)c1OC (stereo not given) returned CendR NRP1 mod 4, CRFR2-BP antag -3, NadD inh -2, FAS TE block 1 and Myeloid diff 2 inactive.
`CCC(=NNC(=O)c1ccc2c(c1)nc(C)n2CC)c1cc(F)ccc1O` gave CendR NRP1 mod 13, CRFR2-BP antag -11, NadD inh 11 and FAS TE block 5.
Screening CC(C)(C)OC(=O)C[C@@H]1C/C=C\C[C@H](CC(=O)N[C@H](CO)Cc2ccccc2)C(=O)N[C@@H](Cc2ccccc2)COC1=O returned CendR NRP1 mod -3, CRFR2-BP antag 3, NadD inh -2, FAS TE block 7, Myeloid diff 2 inactive, Myeloid diff CP1 inactive and GFP autofluor 0.
Screening COc1ccccc1NC(=S)N(Cc1ccco1)Cc1cc2cc(C)cc(C)c2[nH]c1=O returned CendR NRP1 mod 10, CRFR2-BP antag -33, NadD inh 14, FAS TE block 23, Myeloid diff 2 inactive, Myeloid diff CP1 inactive and GFP autofluor 0.
Cc1ccc(S(=O)(=O)N2CCN(C(=O)CN3CCN(c4ccc(O)cc4)CC3)CC2)cc1 was read as CendR NRP1 mod 2, CRFR2-BP antag -3, NadD inh 9, FAS TE block 6, Myeloid diff 2 active, Myeloid diff CP1 inactive and GFP autofluor 0.
`Cc1ccc(S(=O)(=O)N2C[C@H]3[C@H]4C(=O)N(c5ccccc5)C(=O)[C@H]4C[C@H](OC(=O)NCc4ccccc4)[C@@]3(O)C2)cc1` gave CendR NRP1 mod -6, CRFR2-BP antag 4, NadD inh 0, FAS TE block 4 and Myeloid diff 2 inactive.
`CCC(=O)Nc1c(C#N)c2nc3ccccc3nc2n1-c1ccccc1C` gave CendR NRP1 mod 3, CRFR2-BP antag 2, NadD inh -1, FAS TE block -8 and Myeloid diff 2 inactive.
For CCC1(c2ccccc2)NC(=O)N(CC(=O)Nc2cccc(C#N)c2)C1=O (stereo not given) the results were CendR NRP1 mod 6, CRFR2-BP antag -10, NadD inh -3, FAS TE block 3, Myeloid diff 2 active, Myeloid diff CP1 inactive and GFP autofluor 0.
COc1ccc2cc(CN(Cc3ccco3)C(c3nnnn3C3CCCCC3)C(C)C)c(=O)[nH]c2c1 (stereo not given) was read as CendR NRP1 mod -3, CRFR2-BP antag -16, NadD inh 1, FAS TE block 14, Myeloid diff 2 active, Myeloid diff CP1 inactive and GFP autofluor 1.
O=C(c1ccc(-c2cccc(C(F)(F)F)c2)o1)N1CCN(c2ccccc2O)CC1 was read as CendR NRP1 mod -1, CRFR2-BP antag -7, NadD inh 2, FAS TE block 24 and Myeloid diff 2 inactive.
COc1ccc2nc(/N=C(\N)NC(=O)C(C)(C)C)nc(C)c2c1 was read as CendR NRP1 mod -14, CRFR2-BP antag 31, NadD inh -2, FAS TE block -108 and Myeloid diff 2 inactive.
For O=C(Cc1ccccc1)N/N=C/c1cc(Br)c(Br)o1 the results were CendR NRP1 mod -5, CRFR2-BP antag -18, NadD inh 1, FAS TE block 3, Myeloid diff 2 inactive, Myeloid diff CP1 inactive and GFP autofluor 1.
For CC(=O)Nc1ccc(S(=O)(=O)Nc2nc3ccccc3nc2Nc2ccc(N)cc2)cc1 the results were CendR NRP1 mod 133, CRFR2-BP antag -2, NadD inh 11, FAS TE block -5 and Myeloid diff 2 inactive.
`CCCn1c(SCC(=O)Nc2ccccc2Cl)nc(O)cc1=O` gave CendR NRP1 mod -10, CRFR2-BP antag -2, NadD inh -5, FAS TE block -5, Myeloid diff 2 inactive, Myeloid diff CP1 inactive and GFP autofluor 0.
For CNC[C@@H]1OCc2cnnn2CCCC(=O)N([C@H](C)CO)C[C@H]1C the results were CendR NRP1 mod -6, CRFR2-BP antag 0, NadD inh 6, FAS TE block -5 and Myeloid diff 2 inactive.
Screening O=C(C[n+]1cccc2ccccc21)c1ccc(Cl)cc1 returned CendR NRP1 mod -31, CRFR2-BP antag -6, NadD inh -2, FAS TE block -9 and Myeloid diff 2 inactive.
`CC(C)C/C(O)=C/c1nc2cc(Cl)ccc2oc1=O` gave CendR NRP1 mod -10, CRFR2-BP antag -9, NadD inh -4, FAS TE block -9, Myeloid diff 2 inactive, Myeloid diff CP1 inactive and GFP autofluor 1.
For Oc1ccc(C[C@H]2CNC(=S)N2CC2CCCN2C[C@H](Cc2ccc(O)cc2)N2C[C@H](Cc3ccccc3)N(CCc3ccccc3)C2=S)cc1 (stereo not given in full) the results were CendR NRP1 mod -1, CRFR2-BP antag 0, NadD inh 26, FAS TE block -87 and Myeloid diff 2 inactive.
CC(=O)Oc1c(-c2ccc(Br)o2)oc2ccccc2c1=O was read as CendR NRP1 mod -16, CRFR2-BP antag -35, NadD inh -8, FAS TE block 3, Myeloid diff 2 inactive, Myeloid diff CP1 inactive and GFP autofluor 1.
